Compounds with a hit are over-represented: about 1.3% of the library has one in this group of screens.
TRPML1 ag – agonists of human TRPML1 channel; TRPML1-expressing cells, Ca2+ dye fluorescence, FDSS; 410,000 compounds, 0.12% hits; activation, % (concentration not given with the values); also: 0% is about no effect
Target sequence (Q9GZU1 whole entry, looked up): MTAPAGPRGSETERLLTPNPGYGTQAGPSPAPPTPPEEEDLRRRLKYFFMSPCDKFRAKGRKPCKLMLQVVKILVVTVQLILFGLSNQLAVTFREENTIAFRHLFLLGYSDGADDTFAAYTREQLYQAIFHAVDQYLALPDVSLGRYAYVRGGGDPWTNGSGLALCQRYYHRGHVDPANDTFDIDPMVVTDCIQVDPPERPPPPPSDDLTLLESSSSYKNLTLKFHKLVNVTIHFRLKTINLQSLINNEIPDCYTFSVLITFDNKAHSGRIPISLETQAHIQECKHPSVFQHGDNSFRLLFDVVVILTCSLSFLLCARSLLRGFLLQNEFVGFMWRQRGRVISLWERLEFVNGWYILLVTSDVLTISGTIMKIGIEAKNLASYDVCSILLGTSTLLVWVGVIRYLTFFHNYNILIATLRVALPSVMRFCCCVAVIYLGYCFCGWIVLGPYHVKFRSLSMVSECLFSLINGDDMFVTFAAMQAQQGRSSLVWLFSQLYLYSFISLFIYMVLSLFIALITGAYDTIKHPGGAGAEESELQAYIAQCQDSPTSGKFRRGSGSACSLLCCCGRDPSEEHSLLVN
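Cells: TRPML1-DL, 1X Tet inducer, ~16 h at 37 degrees C/5% CO2. Dye: ABD Ca8 no-wash + quencher, 45-90 min RT. Read: 10 s baseline, compound add, 110 s agonist phase; 54-4 EC80 (4uM final), 110 s antagonist phase.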
BRCA1 expr up – increases BRCA1 expression | MCF7-BRCA1-FFLuc reporter, luminescence, 48 h; response scale: scaled: vehicle 0%, 10 µM genistein 100% | Potency, µM (top dose mostly 46.1 µM), for the others: at the top dose activation, hits mostly activators | 380,000 compounds, 1.1% hits; active = well fitted activation curve with a large enough effect; inconclusive = small, poorly fitted or top-dose-only effect; inactive = no such curve, though single readings can be large or run the other way; also: potency is read from the fitted curve at half-maximal effect; nearly all actives have a fitted effect of over 80% in size
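Quantitative HTS in MCF7 cells stably reporting BRCA1 expression via firefly luciferase. Compound treatment lasts 48 h at 37 °C in phenol-red free MEM. Activation is expressed relative to genistein at 10 microM and DMSO.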
PTAP TSG101 blk – blocks PTAP/TSG101 interaction to inhibit HIV-1 budding; Potency, µM (top dose mostly 115 µM), for the others: at the top dose activity change, negative = inhibition, hits mostly inhibitors; Q99816; Fluorescence polarization, FITC-PTAP peptide / Tsg101 binding; 340,000 tested, under 10 active; active = well fitted inhibition curve with a large enough effect in the main read-out, with a control signal flat, not every such curve was filed as active; inconclusive = small, poorly fitted or top-dose-only effect, or effect the other way, or a change in a side signal; inactive = no such curve, though single readings can be large or run the other way; also: potency is read from the fitted curve at half-maximal effect; % of control where 0% means no effect
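Compounds were pin-transferred onto Tsg101 binding domain (10 uM final) in HEPES pH 7.5 buffer, then FITC-PTAP peptide was added at 50 nM final. After 20 min at RT, polarization reported peptide displacement across a qHTS concentration series.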
PKM2 act – PKM2 (human) enzyme activation; 260,000 compounds, 0.34% hits; Potency, µM (titrated, usually from 57.5 µM), without a hit: at the top dose activation, most hits filed as activators; P14618; AID 1631; purified PKM2, Kinase-Glo ATP luminescence, activation; response scale: 0% is enzyme alone, no compound; active = well fitted activation curve with a large enough effect; inconclusive = small, poorly fitted or top-dose-only effect; inactive = no such curve, though single readings can be large or run the other way; also: potency is read from the fitted curve at half-maximal effect; % is scaled to controls: 0 for no effect and ±100 for the full control effect; nearly all actives have a fitted effect of over 55% in size
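ATP formation by purified human PK-M2, quantified via coupled luciferase luminescence after 1 h at room temperature with 0.1 mM ADP and 0.5 mM PEP final.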
IL2 activator – activates IL-2 in a cell-based reporter assay. IL-2 activation reporter assay, cell-based qHTS; stimulated with anti-CD3/CD4/CD28 beads; in transgenic mouse T cells. activation, % (series mostly up to about 46 µM). 360,000 compounds, 0.065% hits. AID 652025; also: 0% is about no effect
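Unstimulated transgenic mouse T cells; 60-min compound exposure; bead-based TCR/CD4/CD28 stimulation; 18 h culture, 37 degrees C; dual fluorescence (EGFP, DsRed) plate cytometry.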
TRPML1 blocker – inhibitors of human TRPML1 channel | TRPML1-inducible cells, Ca2+ dye fluorescence, FDSS; hits give low values; inhibition of EC80 agonist-evoked calcium signal | 390,000 compounds, 0.02% hits | activity change, negative = inhibition, % (test concentration not listed); in the data active = activity change below about -50%; inconclusive = between about -30% and that limit;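 also: stimulus is agonist 54-4 at its EC80 concentration; % is scaled to controls: 0 for no effect and ±100 for the full control effect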
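Calcium fluorescence in TRPML1-DL cells induced overnight with Tet: a 110 s read after compound pin addition, then a 110 s antagonist read after challenge with 54-4 at 4 uM final (EC80).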
Numbers without * were called inactive; ? = inconclusive; / = no result shown; [ ] = dose if it differs, or a comment. Rule as the data show it, unless noted: active = activation above about 50%; inconclusive = mostly about 30% to 49%; inactive = weaker than that.

SMILES	TRPML1 ag	BRCA1 expr up	PTAP TSG101 blk	PKM2 act	IL2 activator	TRPML1 blocker
C=CCn1c(SCc2ccccc2)nc2scc(-c3ccc(C)o3)c2c1=O	0	5%	0%	17%	0	-5
COc1ccc(NS(=O)(=O)c2ccc3c(c2)oc(=O)n3C)cc1Cl	0	-28%	-9%	/	-1	-19
COc1ccc(-c2ccc(NC(=O)c3ccc(Br)o3)cc2)nn1	0	4µM*	2%	/	0	19
CC(C)(CO)NS(=O)(=O)c1ccc2c(c1)oc(=O)c1cc(S(=O)(=O)NC(C)(C)CO)ccc12	0	7%	-5%	2%	-2	4
CN1/C(=C\C=O)C(C)(C)c2ccccc21	1	11%	1%	3%	-4	4
C/C(Cc1ccccc1)=N\NC(=O)c1cccnc1	0	0%	0%	5%	2	19
CC(C)C1Oc2ccccc2N(CC(=O)N(Cc2ccccn2)CC2CCCO2)C1=O (stereo not given)	0	-17%	-1%	-3%	-3	9
O=C(Nc1ccc2c(c1)OCO2)c1cncc(Br)c1	3	10µM*	-6%	-9%	0	-14
Cc1cc(C(=O)N/N=C/c2ccc(O)c(O)c2O)c(C)n1-c1ccccc1	-1	4%	0%	28µM*	5	1
O=C(N/N=C/c1ccccn1)NC12CC3CC(CC(C3)C1)C2	0	4µM*	-1%	-4%	1	8
CCn1c2ccccc2c2cc(NC(=O)N3CCCCC3)ccc21	-1	8.9µM*	/	/	-4	4
O=C(Nc1ccc(Cl)cc1Cl)[C@@H]1CC=C[C@@H]2CCN(Cc3ccccc3)C(=O)[C@@H]21	-1	/	/	/	/	/
COc1ccc(N2C(=O)c3ccccc3NC2c2ccc(OC)c(COc3ccccn3)c2)cc1 (stereo not given)	-1	6.3µM*	-1%	-16%	-1	-9
CCC(Sc1nnc(C)n2c1cc1occc12)C(=O)Nc1ccccc1F (stereo not given)	4	/	/	/	/	28
CCOC(=O)/C(C#N)=C/c1ccc(OC)c(OC)c1	0	-5%	0%	?	-4	48
CN1CCS/C1=C\C=C1/SC(=S)N(CC(=O)O)C1=O	29	-7%	?	-10%	65*	-4
CCCn1cnc2cc(NCc3ccccn3)ccc21	-1	4µM*	-5%	?	0	20
O=C(/C=C/c1ccccc1)Nc1ccc(Cl)cn1	0	3.5µM*	-1%	-5%	-1	-11
Cc1ccc(-n2c(C)nc3ccsc3c2=O)cc1	6	-1%	0%	/	-1	16
CC1=C(c2ccc(C(C)C)cc2)S(=O)(=O)NC1=NCCCN1CCN(c2ccccc2F)CC1	0	/	/	/	/	-19
CCC/C=C(\CCC)C(NC(=O)c1ccco1)c1ccc(C(=O)OC)cc1 (stereo not given)	/	/	/	2%	/	/
CCCCn1c(SCC(=O)Nc2cc(C)on2)nc2c1c(=O)n(C)c(=O)n2C	0	1%	-4%	20µM*	-1	-8
Cc1cccc2c(C(O)c3c[nH]c4c(C)cccc34)c[nH]c12	0	/	/	/	/	/
CCc1ccc(Nc2ncnc3nc[nH]c23)cc1	1	?	-6%	3%	-1	-3
Nc1ccc(-c2nc3ccc(N)cc3[nH]2)cc1	1	16%	0%	-6%	0	9
SMILES	TRPML1 ag	BRCA1 expr up	PTAP TSG101 blk	PKM2 act	IL2 activator	TRPML1 blocker
O=C(CSC1=NCCS1)N1CCc2ccccc21	-1	3.2µM*	-5%	15%	-2	-3
N#C/C(=C\c1ccc(N2CCOCC2)o1)c1nc2ccccc2[nH]1	60*	?	?	-7%	?	-13
Cc1oc(=O)c(NC(=O)c2cccc(Cl)c2)cc1C(=O)c1ccccc1	0	-31%	0%	7.1µM*	-5	-4
Cc1ccc(NC(=O)CN2C(=O)C3C4C=CC(C4)C3C2=O)cc1 (stereo not given)	-1	-3%	0%	0%	2	-7
CC(C)(C)C1CCc2c(sc3nc(-c4cc5cc(Cl)ccc5oc4=O)[nH]c(=O)c23)C1 (stereo not given)	0	/	/	/	/	13
S=C(Nc1nc2c(s1)CCCC2)NC1CC1	2	6.3µM*	0%	1%	-3	17
COc1ccccc1NC(=O)CSc1nnc(-c2ccccc2C)o1	2	/	/	/	/	-3
Cc1ccc(S(=O)(=O)NCC(=O)NCC(=O)OCc2c(F)cccc2Cl)cc1	0	3%	-8%	35µM*	-5	19
O=C(Nc1nnc(C2CCCCC2)s1)C1CCN(C(=O)c2ccco2)CC1	1	5%	/	/	/	/
O=C(OCC(=O)N1CCCC1)c1c[nH]c2ccccc12	0	38%	-6%	/	0	-3
O=c1cc(CSc2nnnn2-c2ccccc2)nc2scc(-c3ccccc3)n12	7	17%	-1%	25µM*	-2	26
O=[N+]([O-])c1ccc2oc(-c3ccccc3)nc2c1	0	3.2µM*	0%	-3%	0	2
O=C(/C=C/c1cccc(Cl)c1)NCc1cccs1	1	60%	-1%	-10%	-3	28
NC(=O)C1CCN(C(=O)CCSc2ccc(Cl)cc2)CC1	0	19%	-1%	-2%	1	-25
S=c1nc[nH]c2n[nH]nc12	0	0%	/	/	/	/
Cc1cccc(C)c1N1CCN(C(c2cc3ccccc3o2)c2nnnn2C(C)(C)C)CC1 (stereo not given)	54*	-32%	/	/	-1	/
COc1ccc(CC(=O)n2[nH]c(=O)ccc2=O)cc1OC	0	0%	-3%	8.9µM*	-1	-4
N/C(=N\OC(=O)c1cccc(Br)c1)c1ccncc1	0	14µM*	-10%	-1%	-1	-15
CCN(CC)c1ccc(NC(=O)c2ccc(Br)o2)cc1	-1	2.8µM*	-5%	-9%	0	15
Cc1ccc(OCCCC(=O)Nc2nc3ccccc3[nH]2)cc1	1	-22%	0%	-5%	0	23
Cc1ccc(N=C2NC(=O)/C(=C/c3cccn3C)S2)cc1	1	3.5µM*	3%	1%	-1	-9
Cc1cccc(-c2nc(C#N)c(NC3CCCCC3)o2)c1	0	3.2µM*	1%	-6%	2	-9
C#CCCc1cscc1/C=[N+](\[O-])c1ccc(C(=O)OCC)cc1	-1	6.3µM*	2%	/	2	6
CN(C)CCNc1nc(-c2ccccc2F)c2sccc2n1	0	-17%	/	/	0	9
Cc1ccc(CNc2ccc(-c3nc(C(C)C)no3)cc2[N+](=O)[O-])cc1	-1	0%	/	/	/	12

Source: PubChem BioAssay (National Center for Advancing Translational Sciences (NCATS))
